Test results taken from the supplement of paper PMC12350171.
Structures can show the parent of a compound that is named as a salt.

How the values were obtained:
Conditions in all cases: 20 µM
[1] = tested on: Salmonella enterica typhimurium; assay: growth AUC normalised to DMSO control (fraction of control); higher = less growth inhibition, active = hit call of the paper
How it was run: (§1)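 Pathogens passaged twice anaerobically were inoculated at a starting OD578 of 0.01 into pre-reduced mGAM plates with drug at 20 μM and 1% DMSO, sealed with breathable membranes. Haemophilus parainfluenzae medium was supplemented with hemin and NAD. OD578 was read hourly for 24 h, with three biological replicates. Growth-curve AUC was computed by the trapezoidal rule up to the exponential-to-stationary transition and normalised to DMSO controls on the same plate.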

[2] = tested on: Shigella flexneri; assay: as above
How it was run: as §1

[3] = tested on: Vibrio cholerae; assay: as above
How it was run: as §1

[4] = tested on: Yersinia pseudotuberculosis; assay: as above
How it was run: as §1

[5] = tested on: P. vulgatus RND KO; assay: growth AUC normalised to DMSO control (median) (fraction of control); higher = less growth inhibition, active = hit call of the paper
How it was run: (§2)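 Area under the growth curve, calculated by the trapezoidal rule up to entry into stationary phase, was normalised to vehicle wells on the same plate. Strains had been passaged twice overnight without oxygen and then grown in mGAM in 96-well plates from OD578 0.01, each with an approved-drug library compound at 20 μM in 1% DMSO. OD578 was read hourly over 24 h in an anaerobic incubator, and the median of three biological replicates is given.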

[6] = tested on: P. vulgatus WT; assay: as above
How it was run: as §2

[7] = tested on: S. enterica typhimurium WT; assay: as above
How it was run: as §2

[8] = tested on: S. enterica typhimurium tolC KO; assay: as above
How it was run: as §2

Measured: growth AUC normalised to DMSO control
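Wherever growth AUC normalised to DMSO control (median) is given: active when median AUC fell below 0.1.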

COC(=O)Nc1nc2cc(C(=O)c3ccc(F)cc3)ccc2[nH]1 [Flubendazol]
inactive: [1] 1.02 | [2] 0.994 | [3] 0.993 | [4] 0.994 | [5] 1.04 | [6] 1.07 | [7] 1.01 | [8] 1

CC/C(=C(/CC)c1ccc(O)cc1)c1ccc(O)cc1 [Diethylstilbestrol]
inactive: [1] 1 | [2] 0.983 | [3] 0.93 | [4] 0.973 | [5] 0.744 | [6] 0.827 | [7] 1 | [8] 0.827

CC(C(=O)O)c1ccc2c(c1)Cc1cccnc1O2 (stereo not drawn) [Pranoprofen]
inactive: [1] 0.999 | [2] 0.976 | [3] 0.993 | [4] 1.01 | [5] 1.04 | [6] 1.04 | [7] 1.01 | [8] 1

CC(=O)Oc1ccccc1C(=O)Oc1ccccc1C(=O)O [Acetylsalicylsalicylic acid]
inactive: [1] 0.997 | [2] 0.973 | [3] 0.983 | [4] 0.932 | [5] 0.998 | [6] 1.04 | [7] 0.999 | [8] 0.997

NS(=O)(=O)c1cc(C(=O)O)c(NCc2ccco2)cc1Cl [Furosemide]
inactive: [1] 0.996 | [2] 1.01 | [3] 1.01 | [4] 1.01 | [5] 1.05 | [6] 1.06 | [7] 1.02 | [8] 1.02

COc1ccc(C(=O)NCc2cccnc2)cc1C(=O)NCc1cccnc1 [Picotamide monohydrate]
inactive: [1] 0.989 | [2] 0.968 | [3] 0.992 | [4] 0.984 | [5] 1 | [6] 1.01 | [7] 0.995 | [8] 0.998

CCCNC(=O)NS(=O)(=O)c1ccc(Cl)cc1 [Chlorpropamide]
inactive: [1] 1 | [2] 1.02 | [3] 1.01 | [4] 0.996 | [5] 1.02 | [6] 1.06 | [7] 1.01 | [8] 1.04

CC(C)(S)C(N)C(=O)O (racemic) [D,L-Penicillamine]
inactive: [1] 0.993 | [2] 0.991 | [3] 0.996 | [4] 0.992 | [5] 1.01 | [6] 1.01 | [7] 1.01 | [8] 1

CCN1CCC[C@H]1CNC(=O)c1c(O)c(Cl)cc(Cl)c1OC [Raclopride]
inactive: [1] 1 | [2] 0.983 | [3] 0.985 | [4] 0.951 | [5] 1.04 | [6] 1.04 | [7] 0.994 | [8] 1

CCc1c2c(nc3ccc(OC(=O)N4CCC(N5CCCCC5)CC4)cc13)-c1cc3c(c(=O)n1C2)COC(=O)[C@]3(O)CC [Irinotecan hydrochloride trihydrate]
inactive: [1] 0.999 | [2] 1.01 | [3] 1.01 | [4] 0.998 | [5] 1 | [6] 1.1 | [7] 1 | [8] 0.986

O=C(NCCO[N+](=O)[O-])c1cccnc1 [Nicorandil]
inactive: [1] 0.995 | [2] 0.99 | [3] 0.991 | [4] 0.999 | [5] 0.986 | [6] 0.996 | [7] 1.01 | [8] 1.01

CNC(=O)c1c(I)c(C(=O)NCC(=O)Nc2c(I)c(C(=O)O)c(I)c(C(=O)NCCO)c2I)c(I)c(N(C)C(C)=O)c1I [Ioxaglic acid]
inactive: [1] 0.968 | [2] 0.993 | [3] 1.01 | [4] 0.964 | [5] 1.01 | [6] 1 | [7] 0.997 | [8] 0.994

COc1cc(NC(C)CCCN)c2ncccc2c1 (stereo not drawn) [Primaquine diphosphate]
inactive: [1] 0.998 | [2] 1.01 | [3] 1.01 | [4] 1.02 | [5] 1.01 | [6] 1.02 | [7] 1.01 | [8] 0.998

CC(NCCC(c1ccccc1)c1ccccc1)c1ccccc1 (stereo not drawn) [Fendiline hydrochloride]
inactive: [1] 1.01 | [2] 1.02 | [3] 0.86 | [4] 0.996 | [5] 0.978 | [6] 0.977 | [7] 1 | [8] 0.95

CCCCNc1cc(C(=O)O)cc(S(N)(=O)=O)c1Oc1ccccc1 [Bumetanide]
inactive: [1] 0.969 | [2] 0.991 | [3] 0.982 | [4] 0.995 | [5] 1.01 | [6] 1.01 | [7] 0.996 | [8] 0.991

C[C@H]1O[C@@H](O[C@H]2[C@@H](O)C[C@H](O[C@H]3[C@@H](O)C[C@H](O[C@H]4CC[C@@]5(C)[C@H](CC[C@@H]6[C@@H]5C[C@@H](O)[C@]5(C)[C@@H](C7=CC(=O)OC7)CC[C@]65O)C4)O[C@@H]3C)O[C@@H]2C)C[C@H](O)[C@@H]1O [Digoxin]
inactive: [1] 0.978 | [2] 0.945 | [3] 0.973 | [4] 0.993 | [5] 0.985 | [6] 1.01 | [7] 0.987 | [8] 0.995

CN(C)CCOC1=Cc2ccccc2Sc2ccc(Cl)cc21 [Zotepine]
inactive: [1] 1.01 | [2] 1 | [3] 0.877 | [4] 1 | [5] 0.935 | [6] 0.874 | [7] 1.01 | [8] 0.959

Cc1cc(C(C)(C)C)c(O)c(C)c1CC1=NCCN1 [Oxymetazoline hydrochloride]
inactive: [1] 0.997 | [2] 0.994 | [3] 1 | [4] 1 | [5] 0.994 | [6] 0.988 | [7] 1.01 | [8] 0.985

CC(C)(Sc1cc(C(C)(C)C)c(O)c(C(C)(C)C)c1)Sc1cc(C(C)(C)C)c(O)c(C(C)(C)C)c1 [Probucol]
inactive: [1] 0.996 | [2] 1.02 | [3] 0.998 | [4] 0.985 | [5] 1 | [6] 0.997 | [7] 1.01 | [8] 1

CC(=O)N[C@@H](CC(C)C)C(=O)O [N-Acetyl-L-leucine]
inactive: [1] 1.04 | [2] 1.01 | [3] 1.03 | [4] 1 | [5] 0.99 | [6] 0.997 | [7] 0.999 | [8] 0.996

CCCCOc1ccc(OCCCN2CCOCC2)cc1 [Pramoxine hydrochloride]
inactive: [1] 0.998 | [2] 1.01 | [3] 1 | [4] 0.983 | [5] 1.04 | [6] 1.03 | [7] 1 | [8] 0.988

Cc1cnc(NC(=O)C2=C(O)c3ccccc3S(=O)(=O)N2C)s1 [Meloxicam]
inactive: [1] 1.01 | [2] 0.953 | [4] 1 | [5] 0.982 | [6] 0.991 | [7] 0.994 | [8] 0.947
active: [3] 0.837

OC(CCN1CCCCC1)(c1ccccc1)C1CCCCC1 (stereo not drawn) [Trihexyphenidyl-D,L hydrochloride]
inactive: [1] 1 | [2] 0.996 | [3] 0.961 | [4] 1.02 | [5] 1.02 | [6] 1.04 | [7] 1.01 | [8] 0.986

CC[N+](CC)(CC(=O)Nc1c(C)cccc1C)Cc1ccccc1 [Denatonium benzoate]
inactive: [1] 1.01 | [2] 1.02 | [3] 1.03 | [4] 0.982 | [5] 1.05 | [6] 1.09 | [7] 0.999 | [8] 1.01

Cc1nccn1CC1CCc2c(c3ccccc3n2C)C1=O (stereo not drawn) [Ondansetron hydrochloride]
inactive: [1] 1.01 | [2] 1.04 | [3] 1.01 | [4] 1 | [5] 1.01 | [6] 1.04 | [7] 1 | [8] 0.984

CS(=O)(=O)Nc1ccc([N+](=O)[O-])cc1Oc1ccccc1 [Nimesulide]
inactive: [1] 0.985 | [2] 0.953 | [3] 0.907 | [4] 0.984 | [5] 0.983 | [6] 0.979 | [7] 0.988 | [8] 0.984

COc1ccc(-c2cc(=O)c3c(O)cc(O[C@@H]4O[C@H](CO[C@@H]5O[C@@H](C)[C@H](O)[C@@H](O)[C@H]5O)[C@@H](O)[C@H](O)[C@H]4O)cc3o2)cc1O [Diosmin]
inactive: [1] 0.988 | [2] 0.96 | [3] 0.971 | [4] 0.975 | [5] 0.997 | [6] 0.991 | [7] 1 | [8] 0.996

CCCc1cc(C(N)=S)ccn1 [Prothionamide]
inactive: [1] 1 | [2] 1 | [3] 1.01 | [4] 1 | [5] 0.988 | [6] 0.997 | [7] 0.987 | [8] 0.981

CCCCCN(C)CCC(O)(P(=O)(O)O)P(=O)(O)O [Ibandronate sodium]
inactive: [1] 0.982 | [2] 0.98 | [3] 0.992 | [4] 1.01 | [5] 0.998 | [6] 1.01 | [7] 0.99 | [8] 1

CN(C)CCOC(=O)COc1ccc(Cl)cc1 [Meclofenoxate hydrochloride]
inactive: [1] 0.977 | [2] 0.942 | [3] 0.977 | [4] 0.935 | [5] 0.996 | [6] 0.985 | [7] 1.01 | [8] 0.995

CCN1CCC[C@H]1CNC(=O)c1c(OC)ccc(Br)c1OC [Remoxipride hydrochloride]
inactive: [1] 1.01 | [2] 1.04 | [3] 1.03 | [4] 1.01 | [5] 1.03 | [6] 1.06 | [7] 1.01 | [8] 1.01
